# Measured values: the supplement of paper PMC12494721
# Structures can show the parent of a compound that is named as a salt.
# Experiments:
# Conditions in all cases: incubation time: 27 h, anaerobic, 37 °C;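 for the amine columns active = adjusted P below 0.05 in both replicates with a change the same way and a mean fold change under 0.8 or over 1.25; inactive = the rest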
# [1] = tested on: Clostridium sporogenes DSM 1664; test: growth (OD595) fold change vs plate DMSO controls (fold change (ratio)); higher = more growth
# Summary of the method: (§1)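 The 96-well mGAM cultures had been kept anaerobic for 27 h at 37 °C before being shaken and read at 595 nm. Blank subtraction, compound background correction with 20 µM compound solutions in water, and a calibration factor of 5 turned the readings into OD. Growth is given as the fold change versus the median of plate DMSO controls. Fold changes above 1.5 were set to NA, and the values are means of 2 biological replicates.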
# Escherichia coli IAI1 [2] = test: as above
# Summary of the method: as §1
# [3] = tested on: Klebsiella aerogenes DSM 30053; test: as above
# Summary of the method: as §1
# [4] = tested on: Ruminococcus gnavus DSM 108212; test: as above
# Summary of the method: as §1
# [5] = tested on: Klebsiella aerogenes DSM 30053; test: fold change of Histamine concentration vs plate DMSO controls (fold change (ratio)); higher = more amine produced, active = hit call of the paper (significant change in both replicates, either direction)
# Summary of the method: (§2)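 Amine values are fold changes relative to DMSO-only wells on the same plate. They derive from 27 h, 37 °C anaerobic mGAM cultures of four gut bacterial strains in 80 µL wells, dosed at 20 µM final, or 50 µM final for sweeteners. Extraction of the whole culture, LC–triple-quadrupole MS in dynamic MRM mode, external calibration curves and within-batch drift correction were used, with 2 biological replicates averaged.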
# [6] = tested on: Clostridium sporogenes DSM 1664; test: fold change of Tryptamine concentration vs plate DMSO controls (fold change (ratio)); higher = more amine produced, active = hit call of the paper (significant change in both replicates, either direction)
# Summary of the method: as §2
# [7] = tested on: Ruminococcus gnavus DSM 108212; test: as above
# Summary of the method: as §2
# Escherichia coli IAI1 [8] = test: fold change of Putrescine concentration vs plate DMSO controls (fold change (ratio)); higher = more amine produced, active = hit call of the paper (significant change in both replicates, either direction)
# Summary of the method: as §2
# [9] = tested on: Klebsiella aerogenes DSM 30053; test: as above
# Summary of the method: as §2
# Escherichia coli IAI1 [10] = test: fold change of Cadaverine concentration vs plate DMSO controls (fold change (ratio)); higher = more amine produced, active = hit call of the paper (significant change in both replicates, either direction)
# Summary of the method: as §2
# [11] = tested on: Klebsiella aerogenes DSM 30053; test: as above
# Summary of the method: as §2
# [12] = tested on: Ruminococcus gnavus DSM 108212; test: fold change of 2-Phenylethylamine concentration vs plate DMSO controls (fold change (ratio)); higher = more amine produced, active = hit call of the paper (significant change in both replicates, either direction)
# Summary of the method: as §2
SMILES,growth [1],growth (Escherichia coli IAI1 [2]),growth [3],growth [4],fold change of Histamine concentration [5],fold change of Tryptamine concentration [6],fold change of Tryptamine concentration [7],fold change of Putrescine concentration (Escherichia coli IAI1 [8]),fold change of Putrescine concentration [9],fold change of Cadaverine concentration (Escherichia coli IAI1 [10]),fold change of Cadaverine concentration [11],fold change of 2-Phenylethylamine concentration [12]
Cn1c(NCCN(CCO)CCCc2ccc([N+](=O)[O-])cc2)cc(=O)n(C)c1=O [Nifekalant] (20 µM),1.11,1.06,1.08,1.22,0.994 (inactive),1.01 (inactive),1.01 (inactive),1.04 (inactive),1.02 (inactive),0.971 (inactive),1.01 (inactive),0.997 (inactive)
CNC(=O)c1c(I)c(C(=O)NCC(=O)Nc2c(I)c(C(=O)O)c(I)c(C(=O)NCCO)c2I)c(I)c(N(C)C(C)=O)c1I [Ioxaglic acid] (20 µM),1.16,1.08,1.09,1.02,1.01 (inactive),0.978 (inactive),1.01 (inactive),1.05 (inactive),1.06 (inactive),1 (inactive),1.04 (inactive),0.982 (inactive)
NS(=O)(=O)c1cc(C(=O)NN2C[C@@H]3[C@H]4CC[C@H](C4)[C@@H]3C2)ccc1Cl [Tripamide] (20 µM),0.981,1.01,0.978,1.08,1.01 (inactive),1.03 (inactive),1.06 (inactive),0.995 (inactive),0.981 (inactive),0.928 (inactive),0.998 (inactive),1.05 (inactive)
COc1c2occc2c(OC)c2c(=O)cc(C)oc12 [Khellin] (20 µM),0.981,0.994,1.03,1.11,1.06 (inactive),1 (inactive),1.04 (inactive),1 (inactive),1.01 (inactive),1.02 (inactive),0.992 (inactive),1.09 (inactive)
CO[C@H]1/C=C/O[C@@]2(C)Oc3c(C)c(O)c4c(O)c(c5c(nc6cc(C)ccn65)c4c3C2=O)NC(=O)/C(C)=C\C=C\[C@H](C)[C@H](O)[C@@H](C)[C@@H](O)[C@@H](C)[C@H](OC(C)=O)[C@@H]1C [Rifaximin] (20 µM),0.00823,0.438,0.844,0.306,1.15 (inactive),0.0445 (active),0.144 (active),0.996 (inactive),0.651 (active),1.53 (active),1.04 (inactive),0.149 (active)
CCc1ccc(C(=O)C(C)CN2CCCCC2)cc1 (stereo not given) [Eperisone Hydrochloride] (20 µM),1.04,0.959,0.959,0.991,0.995 (inactive),1.04 (inactive),0.954 (inactive),0.986 (inactive),0.98 (inactive),0.992 (inactive),0.991 (inactive),1.02 (inactive)
CN(C)CCCN1c2ccccc2CCc2ccc(Cl)cc21 [Clomipramine hydrochloride] (20 µM),1.07,0.978,0.972,0.705,1.04 (inactive),1.04 (inactive),0.823 (inactive),0.997 (inactive),1.03 (inactive),1.06 (inactive),0.985 (inactive),0.82 (inactive)
CC(=O)Oc1cc(C(F)(F)F)ccc1C(=O)O [Triflusal] (20 µM),1.01,0.971,0.952,0.878,1 (inactive),1.03 (inactive),1.01 (inactive),1.04 (inactive),0.97 (inactive),0.988 (inactive),0.992 (inactive),1.02 (inactive)
CCc1cccc2c3c([nH]c12)C(CC)(CC(=O)O)OCC3 (stereo not given) [Etodolac] (20 µM),1.08,1.03,1.1,1.06,1.06 (inactive),0.981 (inactive),1.06 (inactive),0.968 (inactive),0.949 (inactive),0.975 (inactive),0.991 (inactive),1.12 (inactive)
O=C(O)Cc1ccccc1Oc1ccc(Cl)cc1Cl [Fenclofenac] (20 µM),0.896,1.02,0.998,1,1.01 (inactive),0.984 (inactive),1.02 (inactive),1.02 (inactive),1.01 (inactive),0.999 (inactive),1.01 (inactive),1.07 (inactive)
CN1CCC(=C2c3ccccc3CCc3sccc32)CC1 [Pizotifen malate] (20 µM),1.3,1.03,0.982,0.963,1.06 (inactive),1.01 (inactive),0.924 (inactive),1 (inactive),1.01 (inactive),1.04 (inactive),0.994 (inactive),0.987 (inactive)
COC(=O)[C@H](Cc1ccccc1)NC(=O)[C@H](CC(=O)O)NCCC(C)(C)C [Neotame] (50 µM),1.05,1,1.04,1.07,0.99 (inactive),1.05 (inactive),1.01 (inactive),1.01 (inactive),1.01 (inactive),0.933 (inactive),1.02 (inactive),1.02 (inactive)
Nc1ccc2cc3ccc(N)cc3nc2c1 [Proflavine hemisulfate] (20 µM),1.13,0.951,1,1.02,0.816 (inactive),1 (inactive),0.861 (inactive),1.03 (inactive),0.963 (inactive),1.16 (inactive),0.982 (inactive),0.861 (inactive)
CC(C)(Oc1ccc(C2CC2(Cl)Cl)cc1)C(=O)O (stereo not given) [Ciprofibrate] (20 µM),0.861,0.88,0.891,0.992,1.01 (inactive),1.04 (inactive),0.951 (inactive),1.01 (inactive),1 (inactive),1.03 (inactive),0.992 (inactive),0.949 (inactive)
CCC1NC(=O)c2cc(S(N)(=O)=O)c(Cl)cc2N1 (stereo not given) [Quinethazone] (20 µM),0.978,0.894,0.838,0.755,1.02 (inactive),1.27 (inactive),1.1 (inactive),0.956 (inactive),0.92 (inactive),1.01 (inactive),1.19 (inactive),1.24 (inactive)
C(=C\c1ccccc1)/CN1CCN(C(c2ccccc2)c2ccccc2)CC1 [Cinnarizine] (20 µM),1.09,0.964,0.991,0.67,0.941 (inactive),0.969 (inactive),0.824 (inactive),0.993 (inactive),0.998 (inactive),0.991 (inactive),1 (inactive),0.878 (inactive)
CC(=O)OC(C)C[N+](C)(C)C (stereo not given) [Methacholine chloride] (20 µM),0.962,1.02,0.965,0.97,0.992 (inactive),1.01 (inactive),1.06 (inactive),1.09 (inactive),1 (inactive),0.985 (inactive),0.989 (inactive),1.08 (inactive)
Cc1ccc(C(=O)c2cc(O)c(O)c([N+](=O)[O-])c2)cc1 [Tolcapone] (20 µM),1.11,0.961,0.997,1.19,1.01 (inactive),0.908 (inactive),0.983 (inactive),1.33 (inactive),0.998 (inactive),0.981 (inactive),1 (inactive),0.971 (inactive)
CCS(=O)(=O)CCn1c([N+](=O)[O-])cnc1C [Tinidazole] (20 µM),0,0.988,0.99,0.176,0.852 (inactive),0.0351 (active),0.0414 (active),1.01 (inactive),0.977 (inactive),1.04 (inactive),0.993 (inactive),0.0315 (active)
CC1=C(C(=O)O)N2C(=O)[C@@H](NC(=O)[C@H](N)C3=CCC=CC3)[C@H]2SC1 [Cephradine monohydrate] (20 µM),1.11,1.04,1.02,1.07,0.968 (inactive),1.04 (inactive),1 (inactive),1.05 (inactive),1 (inactive),0.921 (inactive),0.988 (inactive),0.994 (inactive)
CCOC(=O)[C@H](CCc1ccccc1)N[C@H]1CCc2ccccc2N(CC(=O)O)C1=O [Benazepril hydrochloride] (20 µM),1.03,1,1,1.02,1 (inactive),1.06 (inactive),1.02 (inactive),0.997 (inactive),0.981 (inactive),0.989 (inactive),1.02 (inactive),1.01 (inactive)
CC(C)(C)NC[C@@H](O)COc1cccc2c1CCCC2=O [(+) Levobunolol hydrochloride] (20 µM),1.08,0.974,1.11,0.903,0.936 (inactive),1.05 (inactive),1.04 (inactive),1.04 (inactive),0.985 (inactive),0.994 (inactive),0.999 (inactive),1.02 (inactive)
C#C[C@]1(OC(C)=O)CC[C@H]2[C@@H]3CCC4=CC(=NO)CC[C@@H]4[C@H]3CC[C@@]21CC (mixture of isomers) [Norgestimate] (20 µM),1.25,0.998,1.01,0.991,1.01 (inactive),0.656 (inactive),0.888 (inactive),1.05 (inactive),0.985 (inactive),1.02 (inactive),0.993 (inactive),0.905 (inactive)
CCC[C@@H]1C[C@@H](C(=O)N[C@@H]([C@H]2O[C@H](SC)[C@H](OP(=O)(O)O)[C@@H](O)[C@H]2O)[C@H](C)Cl)N(C)C1 [Clindamycin Phosphate] (20 µM),0.836,1.04,0.998,0.709,1.01 (inactive),0.917 (inactive),0.844 (inactive),1.02 (inactive),1.01 (inactive),0.987 (inactive),0.999 (inactive),0.86 (inactive)
C[C@]12CCC(=O)C=C1C=C[C@@H]1[C@@H]2CC[C@@]2(C)[C@H]1CC[C@@]21CCC(=O)O1 [Canrenone] (20 µM),1.01,1.03,1.01,1.03,0.908 (inactive),1 (inactive),1.12 (inactive),0.86 (inactive),0.967 (inactive),0.878 (inactive),1.02 (inactive),1.14 (inactive)
